Results taken from PubChem BioAssay (Tox21).
Records with an inconclusive call do not appear. Where a call stands in place of a potency, no number is given. Values without a mark were called inactive. The source made the active and inactive calls. Calls come from the whole dose curve; as a rule, active = well fitted cell-killing curve with a large enough effect in the repeat runs; inconclusive = weak or mixed curves, or effect the other way; inactive = flat fitted curve, though single readings scatter.

Legend:
[1] = cAMP Responsive Elements (CRE) small molecule antagonists, cell-based qHTS assay: qHTS cell viability counter screen (AID 2060913); note: nearly all actives have a fitted effect of over 40% in size
How it was run: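 HEK293T CRE-bla, 2,000 cells/well, 18 h preincubation; cpd in DMSO + NKH477 0.25 uM final, 3 h 37 C/5% CO2; LiveBLAzer 2 h RT, then CellTiter-Glo 30 min RT, luminescence.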

[2] = cAMP Responsive Elements (CRE) small molecule agonists, cell-based qHTS assay: qHTS cell viability counter screen (AID 2060914);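 note: viability read after 3 h of compound exposure; nearly all actives have a fitted effect of over 50% in size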
How it was run: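 Cells are seeded and incubated 18 h, treated with compounds in DMSO for 3 h, read for the bla reporter, then given CellTiter-Glo; luminescence is measured after 30 min at room temperature.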

Row | Structure (SMILES) | Potency [1] | Potency [2] | viability change, negative = cytotoxic [1] | activity change, negative = cytotoxicity [2]
1 | OC1CCCCCCCCCCC1 | inactive | inactive | – | –
2 | CC(C)C(=O)c1c(C(C)C)nn2ccccc12 | inactive | inactive | – | –
3 | Cc1c(N(C)C)c(=O)n(-c2ccccc2)n1C | inactive | inactive | – | –
4 | O=CNc1ccccc1 | inactive | inactive | – | –
5 | O=S(=O)(O)c1cccc2ccccc12 | inactive | inactive | – | –
6 | COc1cc(CNC(=O)CCCC/C=C/C(C)C)ccc1O | inactive | inactive | – | –
7 | CCCCCCCCC | inactive | inactive | – | –
8 | Cc1onc(-c2ccccc2)c1C(=O)Cl | inactive | inactive | – | –
9 | CCOC(=O)C1=NN(c2ccc(Cl)cc2Cl)C(C)(C(=O)OCC)C1 (configuration not stated) | inactive | inactive | – | –
10 | CCOc1ccc(N)c([N+](=O)[O-])c1 | inactive | inactive | – | –
11 | O=C1Nc2ccccc2C1=O | inactive | inactive | – | –
12 | CNC(=O)[C@H]1O[C@@H](n2cnc3c(NCc4cc(Cl)ccc4OCc4cc(C)no4)ncnc32)[C@H](O)[C@@H]1N | inactive | inactive | – | –
13 | O=C1CCCCCO1 | inactive | inactive | – | –
14 | O=C1Nc2ccccc2C1(c1ccc(O)cc1)c1ccc(O)cc1 | inactive | inactive | – | –
15 | CC1=CC(C)C(C=O)C(C)C1 (configuration not stated) | inactive | inactive | – | –
16 | CCCCNCC | inactive | inactive | – | –
17 | Cc1cccc2c1ccc1ccccc12 | inactive | inactive | – | –
18 | CCCCCCCCCCCCCC(=O)OCC(O)CO (configuration not stated) | inactive | inactive | – | –
19 | C1CN(CCOCCN2CCOCC2)CCO1 | inactive | inactive | – | –

Row | Structure (SMILES) | Potency [1] | Potency [2] | viability change, negative = cytotoxic [1] | activity change, negative = cytotoxicity [2]
20 | CCC1(C)CC(=O)NC1=O (configuration not stated) | inactive | inactive | – | –
21 | CCCC1CCCC(=O)O1 (configuration not stated) | inactive | inactive | – | –
22 | C[C@]12CCC(=O)C=C1C=C[C@@H]1[C@@H]2CC[C@@]2(C)[C@H]1CC[C@@]21CCC(=O)O1 | inactive | inactive | – | –
23 | CCC(N)(CO)CO | inactive | inactive | – | –
24 | C[C@H](N)[C@H](O)c1cccc(O)c1 | inactive | inactive | – | –
25 | COc1ccc(N=Nc2cc(C)c(N=Nc3ccc(S(=O)(=O)O)cc3)cc2OC)cc1 | inactive | inactive | – | –
26 | C=C(C)C(=O)OCC(C)C | inactive | inactive | – | –
27 | CC1=C(C=O)C(C)(C)CCC1 | inactive | inactive | – | –
28 | CC(C)=CCC/C(C)=C/CC/C(C)=C/C(=O)OCC(=O)[C@@]1(O)CC[C@H]2[C@@H]3CCC4=CC(=O)C=C[C@]4(C)[C@H]3[C@@H](O)C[C@@]21C | inactive | inactive | – | –
29 | O=S(=O)(O)CCN1CCN(CCO)CC1 | inactive | inactive | – | –
30 | COc1cc([C@H]2Oc3cc([C@H]4Oc5cc(O)cc(O)c5C(=O)[C@@H]4O)ccc3O[C@@H]2CO)ccc1O | inactive | inactive | – | –
31 | CC1=NN(c2ccc(S(=O)(=O)O)cc2)C(=O)C1N=Nc1ccccc1 (configuration not stated) | inactive | inactive | – | –
32 | O=c1cc(-c2ccccc2)oc2ccccc12 | inactive | inactive | – | –
33 | O=c1[nH]c(=O)n([C@H]2C[C@H](O)[C@@H](CO)O2)cc1Br | inactive | inactive | – | –
34 | CCC(O)CO (configuration not stated) | inactive | inactive | – | –
35 | CCOC(=O)Oc1ccc(CCNC(=O)[C@H](CCSC)NC(C)=O)cc1OC(=O)OCC | inactive | inactive | – | –
36 | CN(C)c1ccc(/C=C/c2ccc([N+](=O)[O-])cc2)cc1 | – | – | 10.9% [at 8.39 µM] | 5.22% [at 8.39 µM]
37 | Nc1ccncc1N | inactive | inactive | – | –
38 | C=CCOC(=O)COCCC(C)C | inactive | inactive | – | –

Row | Structure (SMILES) | Potency [1] | Potency [2] | viability change, negative = cytotoxic [1] | activity change, negative = cytotoxicity [2]
39 | N#CC1(c2ccc(F)cc2)CCC(=O)CC1 | inactive | inactive | – | –
40 | Oc1cccc(O)c1O | inactive | inactive | – | –
41 | Nc1nc2ccc(OC(F)(F)F)cc2s1 | inactive | inactive | – | –
42 | O=C(O)c1cc(N=Nc2ccc([N+](=O)[O-])cc2)ccc1O | inactive | inactive | – | –
43 | CC(=O)O[C@H]1CC[C@@]2(C)C(=CC[C@@H]3[C@@H]2CC[C@]2(C)C(C(C)=O)=CC[C@@H]32)C1 | inactive | inactive | – | –
44 | C=COCC1CCC(COC=C)CC1 (configuration not stated) | inactive | inactive | – | –
45 | NCC[C@H](O)C(=O)N[C@@H]1C[C@H](N)[C@@H](O[C@H]2O[C@H](CN)[C@@H](O)[C@H](O)[C@H]2O)[C@H](O)[C@H]1O[C@H]1O[C@H](CO)[C@@H](O)[C@H](N)[C@H]1O | – | – | 0.2% [at 0.349 µM] | -8.14% [at 0.349 µM]
46 | O=C(O)CCCCCCCC(=O)O | inactive | inactive | – | –
47 | COC(=O)c1ccccc1O | inactive | inactive | – | –
48 | CC(C)Nc1ccc(NC(C)C)c2c1C(=O)c1ccccc1C2=O | inactive | inactive | – | –
49 | CCCCCCCCCCl | inactive | inactive | – | –
50 | CCCCCCCC(=O)OCC(O)CO (configuration not stated) | inactive | inactive | – | –
51 | C(/C=C/C=C/Nc1ccccc1)=Nc1ccccc1 | inactive | inactive | – | –
52 | CCCCCCCC/C=C/C(=O)O | inactive | inactive | – | –
53 | CCNC(=O)/C=C/c1cccc(Br)c1 | inactive | inactive | – | –
54 | C=CCn1cc[n+](C)c1 | inactive | inactive | – | –
55 | O=S(=O)(c1cccc2cnccc12)N1CCCNCC1 | inactive | inactive | – | –
56 | CCSC(=O)N(CC(C)C)CC(C)C | inactive | inactive | – | –
